Compound activity deposited in PubChem BioAssay by National Center for Advancing Translational Sciences (NCATS).
A selection: hits, their analogues and other compounds. The true share with any hit is near 2.4%.
D2 PAM-1: positively modulates the human D2 dopamine receptor allosterically. P14416. HEK293 T-REx D2, calcium flux, EC20 dopamine potentiation. potentiation, % at 10 µM. 340,000 tested, 0.34% active. AID 485347;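 active means potentiation over 3 SD above the plate norm, cut at about 30% in these data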
Target sequence (P14416 whole entry, looked up): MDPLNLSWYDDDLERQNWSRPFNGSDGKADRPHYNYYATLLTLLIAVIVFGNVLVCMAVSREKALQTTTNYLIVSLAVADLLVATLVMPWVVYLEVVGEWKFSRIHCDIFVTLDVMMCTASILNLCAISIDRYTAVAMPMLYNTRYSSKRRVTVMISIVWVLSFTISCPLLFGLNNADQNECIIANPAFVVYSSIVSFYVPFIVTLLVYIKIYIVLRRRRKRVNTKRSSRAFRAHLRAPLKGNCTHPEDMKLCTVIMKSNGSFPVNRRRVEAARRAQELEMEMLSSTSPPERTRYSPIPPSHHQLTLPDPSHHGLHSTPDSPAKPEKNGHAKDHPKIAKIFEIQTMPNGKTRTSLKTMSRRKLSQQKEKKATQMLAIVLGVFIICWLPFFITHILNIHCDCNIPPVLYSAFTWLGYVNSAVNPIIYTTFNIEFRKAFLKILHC
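Tetracycline-induced HEK293 T-REx cells force-coupled to calcium signalling expressed D2; compounds were pin-added after a 10 s baseline, read kinetically 180 s, then an EC20 dopamine challenge followed with a further 180 s calcium read.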
D2 ag-1: activates the human D2 dopamine receptor | HEK293 T-REx D2 cells, calcium flux agonist mode | 340,000 tested, 0.53% active | activation, % at 2 µM;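 active means activation over 3 SD above normal in the single-dose calcium agonist read, cut at about 30% in these data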
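In this primary screen, compounds producing a positive calcium signal within 180 s of addition to tetracycline-induced, force-coupled HEK293 Trex D2 cells are flagged; cells are dye-loaded with a no-wash calcium kit beforehand.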
D2 antagonist: antagonists of human D2 dopamine receptor | P14416 | HEK293 TREx D2 cells, calcium flux, dopamine EC80 | inhibition, % at 10 µM | 340,000 tested, 2% active | AID 485344; in the data active means inhibition above about 30%; inactive means below that, where a call was filed
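Measurement of antagonist activity uses fluorescent calcium dye in inducible HEK293 T-REx D2 cells: 10 s baseline, compound addition with 180 s read, EC80 dopamine addition with a further 180 s read.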
D2 ag-2: human D2 receptor agonism in beta-arrestin assay. P14416. DiscoveRx PathHunter D2 beta-arrestin, luminescence, 90 min; 100% = 57 uM dopamine signal. activation, % (concentration not given with the values). 360,000 tested, 0.084% active. AID 624465; in the data active means activation above about 40%; inconclusive means between about 15% and that limit
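Agonist mode: compounds alone added to overnight-plated D2 PathHunter cells for 90 min at 37 C, with 57 uM final dopamine (EC100) defining full response. Beta-arrestin recruitment detected by chemiluminescent reagent, read after 1 h at ambient temperature.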
D2 PAM-2: human D2 receptor positive allosteric modulation. potentiation, % (test concentration not listed). DiscoveRx D2 beta-arrestin cells, luminescence, 90 min; 100% = 57 uM dopamine signal. 360,000 tested, 0.23% active. P14416; in the data active means potentiation above about 50%; inconclusive means mostly about 30% to 49%
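D2 cells co-treated with compound plus 50 nM dopamine (EC20) for 90 min at 37 deg C to detect potentiation. Beta-arrestin recruitment was read as enzyme-fragment luminescence after 1 h at ambient temperature. Full response was set by 57 uM dopamine.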
D3 arrestin ag: D3 receptor agonism confirmed, beta-arrestin readout. DiscoveRx D3 beta-arrestin cells, luminescence, 90 min. Potency, µM (doses to about 76.9 µM), most hits filed as activators. shares compounds with D2 ag-1. AID 720506. 2,300 tested, 4% active; further: nearly all actives have a fitted effect of over 70% in size
D2 ag-3: D2 receptor agonism, beta-arrestin counterscreen; shares compounds with D2 ag-1; DiscoveRx PathHunter D2 beta-arrestin, luminescence, 90 min; response scale: percent relative to full dopamine signal; Potency, µM (highest dose often 76.9 µM), hits mostly activators; 2,300 tested, 5.9% active; AID 720507; further: nearly all actives have a fitted effect of over 70% in size
Of the large screens only hits and unclear results are named; the others gave an inactive call (follow-up assays come after a bar, where shown). Unless noted, the call rests on the fitted dose curve; in most records, active means well fitted activation curve with a large enough effect; inconclusive means small, poorly fitted or top-dose-only effect; inactive means flat fitted curve, though single readings scatter.

COc1ccc(NC(=O)C2CCCN(S(=O)(=O)c3ccc(Cl)cc3)C2)cc1 (stereo not given)	none (no result: D2 antagonist, D2 ag-2, D2 PAM-2)
COc1ccc(C2CC(=O)C=C(O)C2)cc1 (stereo not given)	D2 ag-1 53 | D3 arrestin ag inactive | D2 ag-3 inactive
Cc1cnc(C(=O)N2CCCC(N3CCN(c4cccc(C(F)(F)F)c4)CC3)C2)cn1 (stereo not given)	none | D3 arrestin ag inactive | D2 ag-3 inactive
O=C(CNC(=O)c1ccccc1)NCC(=O)OCC(=O)c1ccc(F)cc1	none (no result: D2 PAM-1, D2 ag-1, D2 antagonist) | D3 arrestin ag inactive | D2 ag-3 inactive
COc1cccc(NC(=O)c2ccc3c(c2)CCCC3)c1	none
CC(C)[C@@H](C(=O)N1CCN(Cc2ccc3c(c2)OCO3)CC1)n1nnc2ccccc2c1=O	none (no result: D2 PAM-1, D2 ag-1, D2 antagonist)
Cc1cc(/C=C(\C#N)C(N)=O)c(C)n1-c1ccc(N2CCOCC2)c([N+](=O)[O-])c1	D2 ag-1 55.2 | D3 arrestin ag inactive | D2 ag-3 inactive
O=C(CN1CCN(c2ccccc2)CC1)c1ccc2cc[nH]c2c1	D2 ag-1 84, D2 antagonist 90 | D3 arrestin ag inactive | D2 ag-3 inactive
O=C(NCCS(=O)(=O)N1CCN(c2ccccc2)CC1)C1CC(=O)N(c2ccccc2)C1 (stereo not given)	none | D3 arrestin ag inactive | D2 ag-3 inactive
O=C(NCCS(=O)(=O)N1CCN(c2ccc(F)cc2)CC1)C1CC(=O)N(c2ccccc2)C1 (stereo not given)	none
COC(=O)c1ccccc1NC(=O)c1nc(-c2ccc(Cl)cc2)n2c1CCCCC2	none (no result: D2 antagonist, D2 ag-2, D2 PAM-2)
O=C1C2C3C=CC(C3)C2C(=O)N1c1ccccc1 (stereo not given)	none (no result: D2 PAM-1, D2 ag-1, D2 antagonist)
O=C(COC(=O)c1ccccc1)c1ccc(S(=O)(=O)N2CCCCC2)cc1	none
COc1ccccc1NC(=O)CN1CCN(c2ccccn2)CC1	D2 antagonist 50.1, D2 ag-2 inconclusive | D3 arrestin ag inactive | D2 ag-3 inconclusive
O=C(O)c1cc2cc(S(=O)(=O)O)ccc2cc1O	none (no result: D2 PAM-1, D2 ag-1, D2 antagonist)
COc1cccc(NC(=O)NNC(=O)CCc2ccc(O)c(O)c2)c1	D2 ag-1 52, D2 ag-2 inconclusive | D3 arrestin ag 7.9µM | D2 ag-3 inactive
COc1cc(C2N(c3ccccc3)CCN2c2ccccc2)ccc1OC(C)=O	none
CN1CCc2c(sc(NC(=O)c3ccc(C(=O)c4ccccc4)cc3)c2C(N)=O)C1	D2 ag-1 69.1, D2 antagonist 37.1 | D3 arrestin ag inactive | D2 ag-3 inactive
CCCS(=O)(=O)c1nc(S(=O)(=O)c2ccc(C)cc2)c(NCC(C)C)s1	none (no result: D2 antagonist, D2 ag-2, D2 PAM-2)
COc1ccc2c(c1)[nH]c1c(=O)n(Cc3ccco3)cnc12	D2 ag-1 31.5 | D3 arrestin ag inactive | D2 ag-3 inactive
Cc1ccc(SCCOCCN2CC(C)OC(C)C2)cc1 (stereo not given)	none
O=C(Nc1nnc(S(=O)(=O)N2CCCc3ccccc32)s1)c1ccccc1Cl	none (no result: D2 antagonist, D2 ag-2, D2 PAM-2)
COc1ccc2c(c1)CC(C(=O)NCCN1CCN(c3cccc(C)c3C)CC1)CO2 (stereo not given)	none (no result: D2 ag-1, D2 antagonist, D2 ag-2, D2 PAM-2)
O=C(CCNS(=O)(=O)c1ccc2c(c1)CCN2C(=O)C1CC1)Nc1ccc(Cl)cc1	none (no result: D2 antagonist, D2 ag-2, D2 PAM-2)
Cc1noc(C)c1C(=O)N1CCN(c2ccccc2O)CC1	none | D3 arrestin ag inactive | D2 ag-3 inactive
COc1ccc(/C(O)=C/c2nc3ccc(C(=O)NCCc4cccc(C)c4)cc3[nH]c2=O)cc1OC	none | D3 arrestin ag inactive | D2 ag-3 inconclusive
Cc1cccc(-c2nc3c4ccccc4n(Cc4cccc(Cl)c4)c(=O)n3n2)c1	none (no result: D2 antagonist, D2 ag-2, D2 PAM-2)
Cc1ccc(OCCCn2c(-c3ccc(Cl)cc3)nc3ccccc3c2=O)c(C)c1	none (no result: D2 antagonist, D2 ag-2, D2 PAM-2)
CSCCC(NC(=O)c1ccccc1)C(=O)NCCCSc1ccccc1 (stereo not given)	none | D3 arrestin ag inactive | D2 ag-3 inactive
CC1CCN(C(=O)CSc2nc(-c3ccc(C(C)C)cc3)no2)CC1	none (no result: D2 antagonist, D2 ag-2, D2 PAM-2)
O=C(CCN1CCN(S(=O)(=O)c2ccc(F)cc2)CC1)Nc1ccccc1F	none
Cc1cc(Br)ccc1NC(=O)CN(C)C(=O)c1ccc(-n2cncn2)c([N+](=O)[O-])c1	none | D3 arrestin ag inactive | D2 ag-3 inactive
CCc1cccc(C)c1NC(=O)CSc1nc(C)c(C)o1	none
O=C1C=C(/C=C/c2ccccc2)C[C@@H](c2ccc(F)cc2)C1	none | D3 arrestin ag inactive | D2 ag-3 inactive
O=C(c1ccc(F)cc1)N1CCC(c2nc3ccccc3s2)CC1	none (no result: D2 antagonist, D2 ag-2, D2 PAM-2)
Nc1c(Cl)ncnc1Nc1ccc(C(=O)O)cc1	none (no result: D2 PAM-1, D2 ag-1, D2 antagonist)
Cc1ccc(C2=CC(=O)CC(C)(C)C2)cc1	none
COc1cccc(CNC(=O)c2c3c(nc4ccccc24)C(=O)N(C2CCCCC2)C3)c1	none (no result: D2 antagonist, D2 ag-2, D2 PAM-2)
Cc1ccc(NC(=O)CN2CCN(c3ccccn3)CC2)cc1S(=O)(=O)N(C)C	D2 ag-1 68.6, D2 antagonist 76.8, D2 ag-2 58.2 | D3 arrestin ag 1.41µM | D2 ag-3 14.1µM
COc1cc(C2N(Cc3ccccc3)CCN2Cc2ccccc2)ccc1OC(C)=O	none | D3 arrestin ag inactive | D2 ag-3 inactive
O=C(C1CCN(S(=O)(=O)c2ccc(Cl)c(C(F)(F)F)c2)CC1)N1CCC1	none | D3 arrestin ag inactive | D2 ag-3 inactive
Cc1ccsc1C(=O)NNC(=O)c1ccncc1	none | D3 arrestin ag inactive | D2 ag-3 inactive
Cn1nnnc1Sc1ncnc2scc(-c3cccs3)c12	D2 PAM-1 31 (no result: D2 ag-2, D2 PAM-2) | D3 arrestin ag inactive | D2 ag-3 inactive
Cn1c(=O)c2[nH]c(N3CCN(c4ccccn4)CC3)nc2n(C)c1=O	none (no result: D2 ag-2, D2 PAM-2) | D3 arrestin ag inactive | D2 ag-3 inactive
Cc1ccc(-c2nn(Cc3ccccc3)cc2C(=O)NCC2CCCO2)cc1 (stereo not given)	none
CC(CNC(=O)Cn1ccc2cc(S(=O)(=O)N3CCCCCC3)ccc21)c1ccccc1 (stereo not given)	none (no result: D2 PAM-1, D2 antagonist, D2 ag-2, D2 PAM-2)
Cc1cccc(Cn2c(CN3CCC(C(=O)NCCc4ccccc4)CC3)cc3ccccc32)c1	none (no result: D2 ag-1, D2 antagonist, D2 ag-2, D2 PAM-2)
Cc1ccccc1C(=O)NNC(=O)c1cc(S(=O)(=O)N2CCOCC2)ccc1C	none | D3 arrestin ag inactive | D2 ag-3 inactive
CCOc1ccc(CNS(=O)(=O)c2ccc(-c3cc(C(F)(F)F)on3)s2)cc1	none (no result: D2 antagonist, D2 ag-2, D2 PAM-2)
O=C(CN1CCN(C(=O)c2ccco2)CC1)Nc1ccc(Cl)c(S(=O)(=O)N2CCOCC2)c1	D2 ag-1 45 | D3 arrestin ag inconclusive | D2 ag-3 inactive
Cc1c2cnn(-c3ccccc3)c(=O)c2c(C)n1CC(=O)Nc1ccccc1Br	none (no result: D2 antagonist, D2 ag-2, D2 PAM-2)
